# Screening results: PubChem, National Center for Advancing Translational Sciences (NCATS)
# Most compounds without a hit are left out; they make up all but 1.2% or so of the library.
# TRb SRC2 PPI: inhibitors of human thyroid hormone receptor beta-SRC2 interaction. P10828. TRbeta-SRC2 peptide binding, fluorescence polarization; receptor liganded with 1 µM T3. Potency, µM (highest dose often 106 µM), for the others: at the highest dose activity change, negative = inhibition, hits mostly inhibitors. 280,000 tested, 0.065% active. AID 1469;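 also: plate controls were bound peptide for no effect and peptide without receptor for full effect; nearly all actives have a fitted effect of over 50% in size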
#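 Fluorescence polarization of 20 nM Texas Red SRC2 peptide with 0.6 uM human TRb ligand-binding domain, in Tris buffer with 1uM T3 and 5% DMSO. Incubated 5 hr ambient; normalized to unbound and bound controls.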
# TexasRed fluor: alters Texas Red total fluorescence, flagging assay interference; TRb/SRC2 Texas Red total fluorescence interference; 280,000 tested, 0.29% active; Potency, µM (top dose mostly 106 µM), inactives show at the top dose fluorescence change, negative = quenching; active = well fitted curve in either direction with a large enough effect; inconclusive = small, poorly fitted or top-dose-only effect
#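 Human TRb ligand-binding domain at 0.6 uM with 20 nM Texas Red SRC2 peptide in Tris buffer containing 1 uM T3 and 5% DMSO, incubated with compound 5 h at ambient temperature. Total fluorescence (555/632 nm) calculated as parallel + 2 × perpendicular.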
# RGS12 GoLoco inh: blocks human Gai1 binding to RGS12 GoLoco peptide, red readout | Gai1:RGS12 GoLoco peptide FP, rhodamine, 10 min | Potency, µM (top dose mostly 61.6 µM), without a hit: at the top dose activity, negative = inhibition, most hits filed as inhibitors | 230,000 tested, 0.44% active | P63096; active = well fitted inhibition curve with a large enough effect, not every such curve was filed as active; inactive = no such curve, though single readings can be large or run the other way; also: nearly all actives have a fitted effect of over 30% in size
# Target sequence (P63096 whole entry, looked up): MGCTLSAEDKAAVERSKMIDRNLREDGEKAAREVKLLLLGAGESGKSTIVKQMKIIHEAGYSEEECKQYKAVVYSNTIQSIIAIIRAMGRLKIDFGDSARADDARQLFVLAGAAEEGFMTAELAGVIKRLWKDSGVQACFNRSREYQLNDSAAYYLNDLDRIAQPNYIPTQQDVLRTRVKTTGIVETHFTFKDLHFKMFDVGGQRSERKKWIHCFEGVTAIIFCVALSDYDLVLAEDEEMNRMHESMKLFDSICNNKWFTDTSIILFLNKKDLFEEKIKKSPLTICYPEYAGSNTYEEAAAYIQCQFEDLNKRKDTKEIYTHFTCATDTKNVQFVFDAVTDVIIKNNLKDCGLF
# VDR inh: blocks the human vitamin D receptor; P11473; VDR-SRC2-3 peptide fluorescence polarization, 2 h; Potency, µM, inactives show max response, negative = inhibition, hits mostly inhibitors; 400,000 tested, 0.93% active; AID 504847
#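 Two reagent solutions held at 4 deg C in the dark were dispensed, compounds pinned at 23 nl, and the mixture incubated 2 h at room temperature. Read-out: fluorescence polarization of VDR–SRC2-3 peptide binding.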
# KAT2A inh: GCN5L2 (KAT2A) acetyltransferase inhibition; Q92830; GCN5L2 HAT assay, ThioGlo1 CoA-SH fluorescence; Potency, µM (titrated, usually from 58.9 µM), for the others: at the top dose activity change, negative = inhibition, most hits filed as inhibitors; 390,000 tested, 0.21% active
#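 Preincubate 20nM GCN5L2 with compound 15 min, RT → add 50uM ThioGlo1 + 75uM H3(1-25) + 70uM acetyl-CoA → read fluorescence 0 and 20 min. Primary qHTS; fluorescent artifacts likely.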
# The depositor's hits bear a star; ? = inconclusive; · = no result shown; ! = a repeat was not active; [ ] = dose if it differs, or a comment. Unless noted, calls follow the shape of the dose curve; as a rule, active = well fitted curve in the direction sought with a large enough effect; inconclusive = small, poorly fitted or top-dose-only effect, or another doubt; inactive = no such curve, though single readings can be large; an effect the other way counts as inactive or inconclusive. Unless noted, % is scaled to controls: 0 for no effect and ±100 for the full control effect; potency is read from the fitted curve at half-maximal effect.
SMILES,TRb SRC2 PPI,TexasRed fluor,RGS12 GoLoco inh,VDR inh,KAT2A inh
NC(=O)SCC(=O)Nc1ccccc1C(=O)O,-1%,1%,-1%,79µM*,15%
COC1=C(Nc2ccc(C)cc2)C(=O)c2ccccc2C1=O,-13%,-3%,-5%,?,0%
COc1ccc(C2=CC3=C(Br)C(=O)C(C)(OC(=O)c4ccco4)C(=O)C3=CO2)cc1 (configuration not stated),10%,-4%,2%,79µM*,20%
CC(C)n1c(=O)[nH][nH]c1=S,2%,-1%,-42%,50µM*,14µM*
COc1ccc(/C=C/C(=O)c2c(O)cc(C)oc2=O)c(OC)c1,5%,12%,134%,0%,?
CC(O)c1cccc2cc(C(O)CNC(C)(C)C)oc12 (configuration not stated),-5%,2%,·,7%,-10%
C=CCCCC,-5%,0%,2%,·,·
N#C/C(=C\c1ccc(C#N)cc1)C(=O)c1ccccc1,-1%,-2%,-10%,79µM*,2%
COc1c(O)cc2oc3cc(O)c(CC=C(C)C)c(O)c3c(=O)c2c1CC=C(C)C,1%,1%,-3%,·,·
O=C1/C(=C/c2ccncc2)SC(=S)N1Cc1ccccc1,4%,1%,8%,71µM*,-17%
CSCCC(NC(=O)OCc1ccccc1)C(=O)O (configuration not stated),-8%,-2%,1%,-2%,-2%
OCc1cccc(Oc2ccccc2)c1,3%[201 µM],-2%[201 µM],·,·,·
CC(C)=CCC/C(C)=C/CO/N=C1/C[C@@H](O)[C@@H](O)[C@@H]2[C@@H]3C(=O)N(C4CCCCC4)C(=O)[C@H]3CC[C@@H]12,-2%[11.2 µM],-1%[11.2 µM],·,·,·
Cc1[nH]ccc(=O)c1Cc1c(Cl)cccc1Cl,·,·,·,2%,19%
CC(C)(C)c1ccc(C(=O)NC(=S)NCC2CCCO2)cc1 (configuration not stated),2%,-3%,·,-7%,1%
COc1ccc(NC(=O)CCc2nc(-c3ccc(C)cc3)no2)cc1Cl,-2%,0%,-6%,2%,0%
CC(=O)c1nnn(-c2nc(C#N)nc(N3CCOCC3)n2)c1C,·,·,·,4%,·
O=CN/N=C/c1c(O)ccc2ccccc12,1%,-4%,8%,20%,-24%
COc1ccc(-c2cc(C(F)(F)F)nc(NCc3ccccc3)n2)cc1OC,0%,0%,·,-9%,-11%
CC(=O)Nc1ccc(Nc2nc(-c3sc(NC(C)=O)nc3C)cs2)cc1,·,·,·,32µM*,-15%
COc1ccc([C@@H]2CC(=O)c3c(O)cc(O[C@@H]4O[C@H](CO[C@@H]5O[C@@H](C)[C@H](O)[C@@H](O)[C@H]5O)[C@@H](O)[C@H](O)[C@H]4O)cc3O2)cc1,-3%,-1%,·,4%,-14%
Cc1ccc(N2C(S)=C(C#N)C(=O)NC2c2ccco2)cc1 (configuration not stated),0%,-3%,5%,40µM*,-9%
CCOC(=O)C1=NN(c2ccc(Cl)cc2Cl)C(C)(C(=O)OCC)C1 (configuration not stated),5%[201 µM],-2%[201 µM],·,·,·
O=C(/C=C/c1ccc2c(c1)OCO2)c1cccs1,6%,-9%,6%,20µM*,-28%
O=c1[nH]c2ccccc2nc1/C=C/c1ccc(Cl)cc1,-6%,1%,9%,22µM*,-5%
SMILES,TRb SRC2 PPI,TexasRed fluor,RGS12 GoLoco inh,VDR inh,KAT2A inh
Cc1ccc(S(=O)(=O)CS(=O)(=O)c2ccc(C)cc2)cc1,·,·,·,-18%,·
Cc1cccc(NC(=S)NNC(=S)NCc2ccccc2)c1,-12%,-2%,11%,89µM*,-3%
Cc1ccccc1NC(=O)CSCC(=O)Nc1ccccc1C,-1%,1%,6%,9%,3%
CCOc1ccc(N2CC(c3nc4ccccc4n3CCCOc3ccccc3OC)CC2=O)cc1 (configuration not stated),-6%,71µM*[quencher],·,15%,-15%
C/C(=N\NC(=O)c1ccncc1)c1ccc2ccccc2c1O,·,·,39%[14.2 µM],·,·
COc1ccc(/C=C/C(=O)c2cccs2)c(OC)c1,9%,-2%,4%,11µM*,?
COc1cc(/C=C/C(=O)c2c(O)cc(C)oc2=O)cc(OC)c1O,-1%,5%,85%,22µM*!,0%
O=C1N/C(=N/Nc2ccccc2)S/C1=C\c1ccccc1,-4%,-3%,204%,45µM*,?
C[C@H]1Cc2c(COc3ccccc3)nc3c(c2CO1)CN(C(=O)c1ccco1)CC3,-1%[11.2 µM],-2%[11.2 µM],1%[14.2 µM],·,·
Cc1ccc(S(=O)(=O)NCc2ccc3c(c2)cc(C)n3C)cc1,?,45µM*[fluorescent],-9%,-7%,-4%
O=C(O)CCCC/C=C(\c1ccccc1)c1cccnc1,9%,0%,·,2%,-9%
Cc1ccccc1NC(=O)CSC(N)=O,0%,-2%,2%,25µM*,-8%
CCCC(=O)Oc1c(Sc2ccc(Cl)cc2)c(C)nn1-c1ccccc1,-9%,-2%,·,50µM*,-7%
COc1cccc(-c2cncnc2Nc2ccccc2)c1,·,·,6%,40µM*,?
Cc1ccc(OCC(=O)Sc2ccc(C)cc2)cc1,-1%,1%,-2%,45µM*,-6%
CN(C)c1ccc(/C=C(\C#N)C(=O)c2ccccc2)cc1,6%,-1%,171%,-13%,-19%
COc1cccc(CNC(=O)c2nn(C)c3c2CS(=O)(=O)c2ccccc2-3)c1,-5%,0%,·,5%,-5%
c1coc(-c2nc(-c3ccco3)c(-c3ccco3)nc2-c2ccco2)c1,20%,13µM*[quencher],24%,40µM*,?
CCCCCCCCOC(=O)c1cc(O)c(O)c(O)c1,5%[201 µM],-3%[201 µM],·,·,·
C/C(CC/C(C)=N/O)=N/O,·,·,4%[14.2 µM],·,·
CCOC(=O)C(C(=O)OCC)N(Cc1cc(OC)ccc1OC)C(=O)C1CC(CO[Si](C)(C)C(C)(C)C)=CN1C(=O)OC(C)(C)C (configuration not stated),7%,-3%,·,-11%,·
O=C(CCl)c1ccc2c(c1)CCN2C(=O)C1CCCCC1,-5%,-4%,5%,45µM*,-6%
O=C(O)C1=C(CSc2nnnn2CS(=O)(=O)O)CS[C@@H]2[C@H](NC(=O)[C@H](O)c3ccccc3)C(=O)N12,·,·,·,40µM*,-16%
O[C@@H]1CO[C@H]2C1OC[C@@H]2O (some centres not stated),5%,-2%,·,-23%,45%
Oc1ccc(/C=C/c2ccc(/C=C/c3ccc(O)cc3)c(Br)c2)cc1,·,·,·,-6%,-14%
